# Assay results from PubChem BioAssay AID1845227 (National Center for Advancing Translational Sciences (NCATS), 2023).
# Results filed as inconclusive are left out. Where a call stands in place of a potency, no number is given. Active and inactive are the calls of the source. Calls follow the shape of the dose curve; as a rule, active = well fitted inhibition curve with a large enough effect; inconclusive = small, poorly fitted or top-dose-only effect; inactive = no such curve, though single readings can be large or run the other way.
# Target: Luciferin 4-monooxygenase (Photinus pyralis) (UniProt P08659)
# Assay: Confirmatory firefly luciferase (FLuc) qHTS assay for identification of artifact compounds
# Settings: purified FLuc enzyme, luminescence, 5 min; series mostly up to 38.9 µM
# How it was run: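 Compounds mixed 15 min with 10 uM luciferin/10 uM ATP, then 10 nM firefly luciferase added for 5 min at pH 7.6. Luminescence percent inhibition, scaled to no-enzyme and DMSO controls, fitted to Hill equation.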
# Potency is read from the fitted curve at half-maximal effect.
row,SMILES,Potency
1,C=CCNc1nnc(-c2cccc3ccccc23)o1,inactive
2,COc1ccc(C(=O)Nc2noc3ccccc23)cc1,864 nM (active)
3,CC(=O)Nc1oc(-c2cccc3ccccc23)nc1C#N,inactive
4,COc1ccc(-c2ccc(=O)n(CC(=O)Nc3ccc(OC)c(OC)c3)n2)cc1,inactive
5,O=C1C(c2ccc(F)cc2)N(CCc2ccc(Cl)cc2)C(=O)CN1C1CCCCC1 (stereo not drawn),inactive
6,NC(=O)c1ccc(-c2noc(-c3cccc(Cl)c3)n2)cc1,inactive
7,Cc1ccc(C)c(NC(=O)Cn2c(=O)n(-c3ccc(CC(=O)NCC4CCCO4)cc3)c(=O)c3ccccc32)c1 (stereo not drawn),inactive
8,COc1ccc(-c2cc(C(=O)Nc3cc(C(F)(F)F)ccc3Cl)no2)cc1,inactive
9,Cc1cc(NC(=O)c2cccnc2)cc(-c2nc3cc(Cl)ccc3o2)c1O,inactive
10,COc1ccccc1NC(=O)CSC1=Nc2ccccc2C2=NC(CC(=O)NCc3ccccc3)C(=O)N12 (stereo not drawn),inactive
11,CC1CCN(c2nc3ccccc3nc2SCC(=O)Nc2ccccc2C(C)C)CC1,inactive
12,CC(C)CN(CCNC(=O)c1cn(C)c2ccc(S(=O)(=O)N3CCOCC3)cc2c1=O)CC(C)C,inactive
13,C[C@@H]1O[C@H](O[C@@H]2C(O)[C@H](O)[C@@H](CO)O[C@H]2Oc2cc(O)c3c(=O)cc(-c4ccc(O)cc4)oc3c2)[C@H](O)[C@H](O)[C@H]1O (stereo partly drawn),inactive
14,CCc1ccc(NC(=O)CN2C(=O)C3(SCC(=O)N3c3ccc(F)c(F)c3)c3ccccc32)cc1 (stereo not drawn),inactive
15,CCCCN(C)CCCNC(=O)CN1C(=O)COc2ccc(S(=O)(=O)N3CCC(C)CC3)cc21,inactive
16,Cc1cc(C)n2ncc(C(=O)Nc3ccc(-c4cn[nH]c4)cc3)c2n1,inactive
17,O=c1cc(-c2ccc(O)c(O)c2)oc2cc(O[C@@H]3O[C@@H](CO)[C@@H](O)[C@@H](O)[C@H]3O)cc(O)c12,inactive

row,SMILES,Potency
1,Cc1ccc(NC(=O)CSc2ccc(-c3cccs3)nn2)cc1Cl,inactive
2,Cc1ccc(-c2nc3scc(CCNS(=O)(=O)c4ccc(F)c(C)c4)n3n2)cc1,inactive
3,c1cc(CNc2ccnc(-c3ccc4c(c3)OCO4)n2)ccn1,inactive
4,CCCOC(=O)c1ccc(NC(=O)C2CC(=O)N(c3ccc(C)cc3)C2)cc1 (stereo not drawn),inactive
5,COc1ccc(NC(=O)c2cc(-c3ccccc3O)no2)cc1,inactive
6,CCc1cccc(NC(=O)C2CCC(CNS(=O)(=O)c3csc(C(N)=O)c3)CC2)c1 (stereo not drawn),inactive
7,COc1ccc(N2CC(NC(=O)COc3ccccc3)CC2=O)cc1OC (stereo not drawn),inactive
8,CCCCN(CCCNC(=O)c1cc(Nc2ccc(OC)c(OC)c2)nc2ccccc12)Cc1ccccc1,inactive
9,CC1=C(C(=O)Nc2ccc(Cl)cc2)C(c2ccccc2C)n2ncc(C(=O)Nc3ccc(C)cc3)c2N1 (stereo not drawn),inactive
10,CCCc1nn2cc(-c3ccc(C)c(C)c3)nc2s1,770 nM (active)
11,COc1cccc(C2c3c(ncn(-c4cccc(C#N)c4)c3=N)Oc3ccc4ccccc4c32)c1 (stereo not drawn),inactive
12,Cc1ccc(Nc2c(-c3ccc(C)cc3)nc3c(C)cccn23)cc1,inactive
13,Cc1cn2c(=O)cc(COC(=O)c3cccc(NC(=O)c4ccccc4C)c3)nc2s1,inactive
14,Cc1nc(CC(=O)Nc2ccc(C)c(C)c2)cs1,inactive
15,Cc1ccc(NC(=O)c2sc3ncn(Cc4cccc(F)c4)c(=O)c3c2C)c(Br)c1,inactive
16,O=C=Nc1ccc(Cc2ccc(N=C=O)cc2)cc1,inactive
